# System: Inhibin beta A chain (activin A)
# Test: small molecules binding activin A – biochemical, small-molecule microarray, 635 nm fluorescence scan, primary screen (AID 1107);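 further: mouse activin A protein probed at 4.33 µg/mL on printed slides; score merges bound-protein fluorescence near 667 nm with spot signal-to-noise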
# Conditions: INHBA, higher = more signal
row,Compound,composite z-score
1,CN1C(=O)C2C=CC(C(O)C3CC=CCC3)N(NC(=O)OC(C)(C)C)C2C1=O (stereo unspecified),1.03
2,COc1ccc(CCNC(=O)[C@@]2(Sc3ccc(C)cc3)CC(=O)N(C3CCCCC3)[C@@H]2c2ccc(CO)cc2I)cc1,0.327
3,COc1ccc(CCNC(=O)[C@@H]2c3ccccc3C(=O)N(C3Cc4ccccc4C3)[C@H]2c2ccc(CO)cc2)cc1,0.832
4,CO[C@H]1O[C@H](CO)[C@@H](OC(=O)Nc2ccc(Br)cc2)[C@H](OC(=O)c2cc3ccccc3[nH]2)[C@H]1OC(=O)c1cc2ccccc2[nH]1,0.227
5,C=CCOC(=O)[C@H]1[C@@H]2C(=O)O[C@@H](c3ccccc3)[C@@H](c3ccccc3)N2[C@@H](c2ccc(OCCOC(=O)[C@H]3C[C@H]4C(=O)N[C@@H](CC(C)C)C(=O)N4[C@H]3c3ccc(O)cc3)cc2)[C@]12C(=O)Nc1ccc(I)cc12,0.12
6,O=C(NCC(F)(F)F)[C@@H]1c2ccccc2C(=O)N(C2CCCCC2)[C@H]1c1ccc(CO)cc1,-0.0906
7,CCCC=C(CCC)[C@@H](NC(=O)Oc1ccc(F)cc1)c1ccc(C(=O)OC)cc1,0.602
8,COC(=O)c1c(CC[C@@H](CO)NC(=O)N2CCC[C@H]2Cn2cc(-c3ccccn3)nn2)oc(C(C)=O)c1C(=O)OC,0.113
9,CC(C)(C)OC(=O)CC[C@]1(C(=O)O)N=C(c2ccc(OCCCO)cc2)O[C@H]1c1ccccc1N=[N+]=[N-],0.977
10,COC(=O)C(CC#Cc1ccc2c(c1)[C@]1(C(=O)N2)[C@H](C(=O)O)[C@H]2C(=O)O[C@H](c3ccccc3)[C@H](c3ccccc3)N2[C@@H]1c1ccc(O)cc1)C(=O)OC,-1.07
11,COCCOC(=O)N1C(=O)[C@@]2(c3cc(C#Cc4ccc(OC)cc4)ccc31)[C@H](c1ccc(O)cc1)N1[C@H](c3ccccc3)[C@H](c3ccccc3)OC(=O)[C@H]1[C@@H]2C(=O)NC[C@H](O)c1ccccc1,0.113
12,CN1C(=O)C2C=CC(C(O)c3cccs3)N(Nc3ccccc3)C2C1=O (stereo unspecified),0.693
13,CC(C)(C)OC(=O)CC[C@@]1(C(=O)NCC(O)CO)N=C(c2ccc(OCCCO)cc2)O[C@@H]1c1ccccc1N=[N+]=[N-] (stereo partly specified),0.906
14,C[C@@H]1ON(c2cccc(C(=O)OC(C)(C)C)c2)[C@H](c2ccc(Br)cc2)[C@H]1C(=O)N1C(=O)OC[C@H]1Cc1ccccc1,0.272
15,COc1ccc(C(=O)Nc2ccc(CN3C(=O)[C@@]4(O[C@@H](CCn5cc([C@H](O)c6ccccc6)nn5)[C@H]([Si](C)(C)c5ccc(OC)cc5)[C@H]4C)c4ccccc43)cc2)cc1,0.975
16,CC(C)c1ccc(NN2C(C(O)c3cc(C(F)(F)F)cc(C(F)(F)F)c3)C=CC3C(=O)N(c4ccccc4)C(=O)C32)cc1 (stereo unspecified),0.655

# Source: PubChem BioAssay
